Assay results taken from PubChem BioAssay (NCATS).
Inconclusive results are not listed. Where a call stands in place of a potency, no number is given. Values without a mark were called inactive. Active and inactive are the calls of the source. Unless noted, calls come from the whole dose curve; as a rule, active = well fitted curve in the direction sought with a large enough effect; inconclusive = small, poorly fitted or top-dose-only effect, or another doubt; inactive = no such curve, though single readings can be large; an effect the other way counts as inactive or inconclusive.

Columns and labels:
[1] = Counterscreen qHTS for small molecule stabilizers of the endoplasmic reticulum resident proteome: GLuc-NoTag assay (AID 1508627); note: series mostly up to about 76 µM
Procedure, shortened: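 Counterscreen line: SH-SY5Y-GLuc-NoTag. Seed, 5 h; compound, 19 h; thapsigargin 100 nM, 4 h; 37C/5% CO2. Readout: secreted GLuc luminescence, coelenterazine 0.07x final, no lysis.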

[2] = Confirmatory qHTS for small molecule stabilizers of the endoplasmic reticulum resident proteome: Secreted ER Calcium Modulated Protein (SERCaMP) assay (AID 1508628); note: nearly all actives have a fitted effect of over 40% in size; note: potency is the fitted concentration of half-maximal effect
Procedure, shortened: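 Reporter secretion upon ER calcium depletion (100 nM thapsigargin, 4 h, 37C) is measured as medium luminescence with coelenterazine, after 16 h compound pretreatment of SH-SY5Y-GLuc-SERCaMP cells; primary at three concentrations up to 38.3 uM, follow-up at 11 (up to 76.6 uM).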

[3] = Cell Viability qHTS for small molecule stabilizers of the endoplasmic reticulum resident proteome (AID 1508629); conditions: cell viability counter-screen, 100 nM thapsigargin for final 4 h;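 note: human SH-SY5Y neuroblastoma cells carrying the GLuc-SERCaMP reporter; compound exposure about 46 h in total before the viability read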
[4] = molecular target: Cytochrome P450 2D6 (Homo sapiens) (UniProt P10635); assay: Cytochrome P450 family 2 subfamily D member 6 (CYP2D6) small molecule antagonists: luciferase biochemical (cell-free) qHTS assay (AID 1645840; active = well fitted curve in the direction sought with a large enough effect in the repeat runs; an effect the other way counts as inactive or inconclusive; note: nearly all actives have a fitted effect of over 55% in size; note: potency is the fitted concentration of half-maximal effect)
Cytochrome P450 2D6 (Homo sapiens), sequence (P10635 whole entry, looked up): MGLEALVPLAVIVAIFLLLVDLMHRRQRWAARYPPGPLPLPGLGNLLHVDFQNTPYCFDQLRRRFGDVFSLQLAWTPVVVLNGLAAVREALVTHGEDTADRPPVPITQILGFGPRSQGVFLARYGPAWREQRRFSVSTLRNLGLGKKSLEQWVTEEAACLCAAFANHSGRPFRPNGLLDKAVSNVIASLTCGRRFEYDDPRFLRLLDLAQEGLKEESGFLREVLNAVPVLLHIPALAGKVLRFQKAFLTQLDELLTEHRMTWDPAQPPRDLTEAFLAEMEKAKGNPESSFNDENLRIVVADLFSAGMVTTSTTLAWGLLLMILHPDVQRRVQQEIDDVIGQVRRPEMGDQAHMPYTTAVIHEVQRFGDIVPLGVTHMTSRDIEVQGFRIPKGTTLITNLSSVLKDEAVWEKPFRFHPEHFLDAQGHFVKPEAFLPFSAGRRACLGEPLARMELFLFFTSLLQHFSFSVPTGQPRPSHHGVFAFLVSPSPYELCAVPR
Procedure, shortened: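 P450-Glo CYP2D6 system: proluciferin substrate converted by enzyme to luciferin, read by luminescence proportional to activity. Enzyme-substrate mix with compound 10 min at room temperature, then NADPH regeneration 1 h before detection reagent.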

[5] = molecular target: Cytochrome P450 2C9 (Homo sapiens) (UniProt P11712); assay: Cytochrome P450 family 2 subfamily C member 9 (CYP2C9) small molecule antagonists: luciferase biochemical (cell-free) qHTS assay (AID 1645842; active = well fitted curve in the direction sought with a large enough effect in the repeat runs; an effect the other way counts as inactive or inconclusive; note: nearly all actives have a fitted effect of over 55% in size; note: potency is the fitted concentration of half-maximal effect)
Cytochrome P450 2C9 (Homo sapiens), sequence (P11712 whole entry, looked up): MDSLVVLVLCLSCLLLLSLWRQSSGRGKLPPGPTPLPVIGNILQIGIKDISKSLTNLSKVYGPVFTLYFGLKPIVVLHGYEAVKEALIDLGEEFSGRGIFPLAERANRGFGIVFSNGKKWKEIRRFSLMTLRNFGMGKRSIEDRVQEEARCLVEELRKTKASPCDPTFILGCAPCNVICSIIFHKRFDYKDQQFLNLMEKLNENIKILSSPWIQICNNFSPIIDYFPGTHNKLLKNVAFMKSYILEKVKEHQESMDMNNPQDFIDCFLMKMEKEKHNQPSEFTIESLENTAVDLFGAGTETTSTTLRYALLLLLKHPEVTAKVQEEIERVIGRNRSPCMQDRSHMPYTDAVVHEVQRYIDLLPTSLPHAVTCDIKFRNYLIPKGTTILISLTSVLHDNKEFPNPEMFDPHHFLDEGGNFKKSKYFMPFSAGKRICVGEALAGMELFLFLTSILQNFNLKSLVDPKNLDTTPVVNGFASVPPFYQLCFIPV
Procedure, shortened: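 P450-Glo CYP2C9 system: proluciferin substrate with enzyme in mix containing 0.4% BSA, 10 min at room temperature, then NADPH regeneration solution added and incubated 1 h at 37C. Detection reagent stopped reaction; luminescence read after 20 min as RLU.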

[6] = A High-Content qHTS Against Drug Library for the Identification of Small Molecules that Inhibit DYT1 Early Onset Primary Dystonia-Associated Cell Pathology (AID 1645839; calls by dose curve; note: potency is the fitted concentration of half-maximal effect)
Procedure, shortened: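 Cells were seeded and left for 24 h, then dosed with compound alongside tetracycline induction of mutant EGFP-TorsinA. They were incubated for 48 h, fixed in 4% paraformaldehyde, permeabilized and imaged for mislocalization (%pathology) and cell count.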

[7] = molecular target: Cytochrome P450 3A4 (Homo sapiens) (UniProt P08684); assay: Cytochrome P450 family 3 subfamily A member 4 (CYP3A4) small molecule antagonists: luciferase qHTS assay (AID 1645841; active = well fitted curve in the direction sought with a large enough effect in the repeat runs; an effect the other way counts as inactive or inconclusive; note: potency is the fitted concentration of half-maximal effect; nearly all actives have a fitted effect of over 45% in size)
Cytochrome P450 3A4 (Homo sapiens), sequence (P08684 whole entry, looked up): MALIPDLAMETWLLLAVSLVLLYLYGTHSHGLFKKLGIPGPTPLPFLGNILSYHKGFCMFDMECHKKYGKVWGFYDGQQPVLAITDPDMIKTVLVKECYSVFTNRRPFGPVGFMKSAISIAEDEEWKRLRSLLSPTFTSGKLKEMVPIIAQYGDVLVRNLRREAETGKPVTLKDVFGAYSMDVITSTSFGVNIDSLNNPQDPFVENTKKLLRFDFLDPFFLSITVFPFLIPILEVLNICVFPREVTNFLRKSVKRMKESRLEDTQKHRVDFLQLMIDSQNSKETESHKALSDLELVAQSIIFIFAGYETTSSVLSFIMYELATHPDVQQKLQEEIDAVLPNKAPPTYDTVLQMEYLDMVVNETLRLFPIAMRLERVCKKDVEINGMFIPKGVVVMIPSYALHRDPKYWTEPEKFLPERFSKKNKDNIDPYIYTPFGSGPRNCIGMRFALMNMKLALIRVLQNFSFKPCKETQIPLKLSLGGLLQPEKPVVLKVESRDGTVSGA
Procedure, shortened: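 P450-Glo CYP3A4 enzyme with proluciferin substrate preincubated 10 min with compound at room temperature, then NADPH regeneration 1 h. Luciferin detection reagent added for 20 min; luminescence recorded. Ketoconazole positive control.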

[8] = Primary qHTS for small molecule stabilizers of the endoplasmic reticulum resident proteome: Secreted ER Calcium Modulated Protein (SERCaMP) assay (AID 1508630)
Procedure, shortened: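 The SH-SY5Y reporter protocol was run at 3 concentrations up to 38.3 uM (primary) or 11 concentrations (follow-up): 16 h compound, 100 nM thapsigargin for 4 h, then extracellular luciferase luminescence.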

COC(=O)c1c(Cl)c(Cl)c(C(=O)OC)c(Cl)c1Cl
Potency [1]: inactive | Potency [2]: inactive | max response [3]: 10.1% | Potency [4]: inactive | Potency [5]: inactive

CC(C)C[C@@H]1[C@H](c2ccccc2)OC(=O)N1CCCN1CCCCCC1
Potency [1]: inactive | Potency [2]: 31.6 µM (active) | max response [3]: -0.48% | Potency [4]: 0.776 µM (active) | Potency [5]: inactive

CCOC(=O)N1CCC(Nc2ccc(Cl)cc2N)CC1
max response [3]: -17.4% | Potency [4]: 7.76 µM (active) | Potency [5]: 8.71 µM (active)

CN1CCC(Nc2ncc3ncnc(Nc4ccc(F)c(Cl)c4)c3n2)CC1
Potency [1]: inactive | Potency [2]: inactive | Potency [4]: 15.5 µM (active)

CC(CC1c2ccccc2CCc2ccccc21)CN(C)C (stereo not drawn)
Potency [1]: inactive | Potency [4]: 0.246 µM (active) | Potency [5]: inactive

CN(C)CCOC(c1ccccc1)c1ccc(Br)cc1 (stereo not drawn)
Potency [1]: inactive | Potency [4]: 0.275 µM (active) | Potency [5]: inactive

CCC(=O)O[C@H]1[C@H](O[C@@H]2[C@@H](C)[C@H](O[C@H]3C[C@@](C)(OC)[C@@H](O)[C@H](C)O3)[C@@H](C)C(=O)O[C@H](CC)[C@@](C)(O)[C@H](O)[C@@H](C)C(=O)[C@H](C)C[C@@]2(C)O)O[C@H](C)C[C@@H]1N(C)C
Potency [1]: inactive | Potency [2]: 20 µM (active) | max response [3]: 17.4% | Potency [6]: inactive | Potency [4]: inactive | Potency [7]: 18.2 µM (active) | Potency [5]: inactive

CCCCN(CCCC)C(C(N)=O)c1ccc(OC)cc1 (stereo not drawn)
Potency [8]: inactive | Potency [6]: inactive

CC(C)C(=O)Nc1cccc(C2CN3CCSC3=N2)c1 (stereo not drawn)
Potency [8]: inactive | Potency [6]: inactive

CN1CC(=O)N2[C@H](c3ccc4c(c3)OCO4)c3[nH]c4ccccc4c3C[C@@H]2C1=O
Potency [8]: inactive | Potency [6]: inactive

C[C@H]1C[C@@H]2[C@H]([C@@H](O)C[C@@]3(C)[C@H]2CC[C@]3(O)C(=O)CO)[C@@]2(C)C=CC(=O)C=C12
Potency [8]: inactive | Potency [6]: inactive

O=S(=O)(O)c1ccc2nc(-c3ccccc3)[nH]c2c1
Potency [8]: inactive | Potency [6]: inactive

O=C(O)Cc1ccccc1Oc1ccc(Cl)cc1Cl
Potency [8]: inactive | Potency [6]: inactive | Potency [4]: inactive

O=C(OCCN1CCOCC1)c1cccnc1Nc1cccc(C(F)(F)F)c1
Potency [8]: inactive

O=C1CCCc2c(O)cccc21
Potency [8]: inactive | Potency [6]: inactive

Cc1c(C)c2c(c(C)c1OC(=O)CCC(=O)OCCO)CC[C@@](C)(CCC[C@H](C)CCC[C@H](C)CCCC(C)C)O2
Potency [8]: inactive | Potency [6]: 5.62 µM (active)

O=C(O)CCC(=O)OC[C@@H](NC(=O)C(Cl)Cl)[C@H](O)c1ccc([N+](=O)[O-])cc1
Potency [8]: inactive | Potency [6]: inactive | Potency [4]: inactive

CC(Oc1c(Cl)cccc1Cl)C1=NCCN1 (stereo not drawn)
Potency [8]: inactive | Potency [6]: inactive | Potency [4]: 8.71 µM (active)

Cc1cccc(N(C)C(=S)Oc2ccc3c(c2)CCC3)c1
Potency [8]: inactive | Potency [6]: inactive | Potency [4]: inactive

OC1(c2ccc(Cl)cc2)CCNCC1
Potency [8]: inactive | Potency [6]: inactive | Potency [4]: 15.5 µM (active)

CCC1=C[C@@H]2CN(C1)Cc1c([nH]c3ccccc13)[C@@](C(=O)OC)(c1cc3c(cc1OC)N(C)[C@H]1[C@@](O)(C(=O)OC)[C@H](OC(C)=O)[C@]4(CC)C=CCN5CC[C@]31[C@@H]54)C2
Potency [8]: inactive

CCCCCCCCCCCCCCCC[n+]1ccccc1
Potency [8]: inactive

CN1CCN(N)CC1
Potency [8]: inactive | Potency [6]: inactive | Potency [4]: inactive

OCCOCCN1CCN(C(c2ccccc2)c2ccc(Cl)cc2)CC1 (stereo not drawn)
Potency [8]: inactive

O=C1NCCN1CCN1CCC(c2cn(-c3ccc(F)cc3)c3ccc(Cl)cc23)CC1
Potency [8]: inactive | Potency [6]: 11.2 µM (active) | Potency [4]: 1.55 µM (active)

COc1ccc([C@@H]2Sc3ccccc3NC(=O)[C@@H]2O)cc1
Potency [8]: inactive | Potency [6]: inactive | Potency [4]: 13.8 µM (active)

O=C(O)/C=C(\CC(=O)O)C(=O)O
Potency [8]: inactive | Potency [6]: inactive

CCCc1ncc(C(=O)O)s1
Potency [8]: inactive | Potency [6]: inactive | Potency [4]: inactive

NS(=O)(=O)c1ccc(N2CCCCS2(=O)=O)cc1
Potency [8]: inactive | Potency [6]: inactive

N#Cc1cc(NC(=O)C(=O)O)c(Cl)c(NC(=O)C(=O)O)c1
Potency [8]: inactive | Potency [6]: inactive | Potency [4]: inactive

CC(C)N(CCC(=O)c1ccc2ccccc2c1)Cc1ccccc1
Potency [8]: inactive

O=c1[nH]c(=O)n([C@H]2O[C@H](CO)[C@@H](O)[C@@H]2O)cc1/C=C\Br
Potency [8]: inactive | Potency [6]: inactive | Potency [4]: inactive

CCCCC(=O)OCC(=O)[C@H]1[C@H](C)C[C@H]2[C@@H]3C[C@H](F)C4=CC(=O)C=C[C@]4(C)[C@@]3(F)[C@@H](O)C[C@@]21C
Potency [8]: inactive | Potency [6]: inactive

O=C(O)c1[nH]n(-c2ccc(S(=O)(=O)O)cc2)c(=O)c1N=Nc1ccc(S(=O)(=O)O)cc1
Potency [8]: inactive | Potency [6]: inactive | Potency [4]: inactive

Cc1ccc(C(=O)Oc2ccc(C(O)CNC(C)(C)C)cc2OC(=O)c2ccc(C)cc2)cc1 (stereo not drawn)
Potency [8]: inactive

CCNC(=O)NCCCOc1cccc(CN2CCCCC2)c1
Potency [8]: inactive | Potency [6]: inactive

CCCC(=O)O[C@]1(C(=O)CCl)[C@@H](C)C[C@H]2[C@@H]3CCC4=CC(=O)C=C[C@]4(C)[C@@]3(F)C(=O)C[C@@]21C
Potency [8]: inactive | Potency [6]: inactive

CCCCC(CC)CNC(=O)CC(C)OC(=O)CCC(=O)O (stereo not drawn)
Potency [8]: inactive | Potency [6]: inactive

CC(C)C(=O)OCc1cccc(OC(=O)[C@@H]2N3C(=O)[C@@H](NC(=O)Cc4ccccc4)[C@H]3SC2(C)C)c1
Potency [8]: inactive | Potency [6]: inactive | Potency [4]: inactive

Cc1oc(-c2ccccc2)nc1CCC(=O)c1ccc(CC2SC(=O)NC2=O)cc1 (stereo not drawn)
Potency [8]: inactive

CC(=O)OC/C=C(C)/C=C/C=C(C)/C=C/C1=C(C)CCCC1(C)C
Potency [8]: inactive | Potency [6]: inactive

Nc1c[n+](N2CCOCC2)no1
Potency [8]: inactive | Potency [6]: inactive | Potency [4]: inactive

CCCCCCCC(=O)[O-].CCCCCCCC(=O)[O-].[Zn+2]
Potency [8]: inactive | Potency [6]: inactive
